Measurements taken from the supplement of paper PMC4466140.

Assays:
Assay in all cases: SPOT peptide array binding signal intensity (averaged, normalized) (arbitrary units (background-subtracted, floor 0; scale differs between SH3 domains)); higher = stronger binding of the SH3 domain to the peptide
[1] = target: SpBzz1-D2
Method in brief: (§1)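 Binding signal is given in arbitrary units that differ between domains and is the normalized, background-subtracted spot intensity averaged across replicates. Each GST-SH3 fusion from one of four yeast species was made in E. coli BL21(DE3), purified on glutathione Sepharose and incubated at 10 μg/ml overnight at 4°C on cellulose-bound synthetic 15-mer peptides in which cysteines were replaced by serines. Detection used anti-GST antibody, an HRP anti-mouse secondary and luminol, followed by imaging and Genespotter quantification.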

[2] = target: SpCyk3
Method in brief: as §1

[3] = target: SpHof1
Method in brief: as §1

[4] = target: SpHof1-2
Method in brief: as §1

[5] = target: SpHof1-3
Method in brief: as §1

[6] = target: SpHse1
Method in brief: as §1

[7] = target: SpLsb1
Method in brief: as §1

[8] = target: SpLsb4
Method in brief: as §1

[9] = target: SpMyo1
Method in brief: as §1

[10] = target: SpNbp2
Method in brief: as §1

[11] = target: SpPex13
Method in brief: as §1

[12] = target: SpRvs167
Method in brief: as §1

[13] = target: SpSla1-D1-D2
Method in brief: as §1

[14] = target: SpSla1-D3
Method in brief: as §1

[15] = target: AgAbp1
Method in brief: as §1

[16] = target: AgBbc1
Method in brief: as §1

[17] = target: AgBem1-D1
Method in brief: as §1

[18] = target: AgBzz1-D1
Method in brief: as §1

[19] = target: AgBzz1-D2
Method in brief: as §1

[20] = target: AgCyk3
Method in brief: as §1

[21] = target: AgFus1
Method in brief: as §1

[22] = target: AgHof1
Method in brief: as §1

[23] = target: AgHse1
Method in brief: as §1

[24] = target: AgLsb1
Method in brief: as §1

[25] = target: AgLsb4
Method in brief: as §1

[26] = target: AgMyo5
Method in brief: as §1

[27] = target: AgNbp2
Method in brief: as §1

[28] = target: AgRvs167
Method in brief: as §1

[29] = target: AgSho1
Method in brief: as §1

[30] = target: AgSla1-D1-D2
Method in brief: as §1

[31] = target: AgSla1-D3
Method in brief: as §1

[32] = target: CaAbp1-D1
Method in brief: as §1

[33] = target: CaAbp1-D2
Method in brief: as §1

[34] = target: CaBbc1
Method in brief: as §1

[35] = target: CaBem1-D1
Method in brief: as §1

[36] = target: CaBzz1-D1
Method in brief: as §1

[37] = target: CaBzz1-D2
Method in brief: as §1

[38] = target: CaCyk3
Method in brief: as §1

[39] = target: CaFus1
Method in brief: as §1

[40] = target: CaHof1
Method in brief: as §1

[41] = target: CaHse1
Method in brief: as §1

[42] = target: CaLsb1
Method in brief: as §1

[43] = target: CaLsb4
Method in brief: as §1

[44] = target: CaMyo5
Method in brief: as §1

[45] = target: CaNbp2
Method in brief: as §1

[46] = target: CaRvs167
Method in brief: as §1

[47] = target: CaRvs167-3
Method in brief: as §1

[48] = target: CaSho1
Method in brief: as §1

[49] = target: CaSla1-D1-D2
Method in brief: as §1

[50] = target: CaSla1-D3
Method in brief: as §1

[51] = target: ScAbp1
Method in brief: as §1

[52] = target: ScBbc1
Method in brief: as §1

[53] = target: ScBem1-D1
Method in brief: as §1

[54] = target: ScBzz1-D1
Method in brief: as §1

[55] = target: ScBzz1-D2
Method in brief: as §1

[56] = target: ScCyk3
Method in brief: as §1

[57] = target: ScFus1
Method in brief: as §1

[58] = target: ScHof1
Method in brief: as §1

[59] = target: ScHse1
Method in brief: as §1

[60] = target: ScLsb1
Method in brief: as §1

[61] = target: ScLsb2
Method in brief: as §1

[62] = target: ScLsb3
Method in brief: as §1

[63] = target: ScLsb4
Method in brief: as §1

[64] = target: ScMyo3
Method in brief: as §1

[65] = target: ScMyo5
Method in brief: as §1

[66] = target: ScNbp2
Method in brief: as §1

[67] = target: ScPex13
Method in brief: as §1

[68] = target: ScRvs167
Method in brief: as §1

[69] = target: ScSho1
Method in brief: as §1

[70] = target: ScSla1-D1-D2
Method in brief: as §1

[71] = target: ScSla1-D3
Method in brief: as §1

[72] = target: SpAbp1-D1
Method in brief: as §1

[73] = target: SpBbc1
Method in brief: as §1

[74] = target: SpBzz1-D1
Method in brief: as §1

GERSRPLVISILSSA
SPOT peptide array binding signal intensity [1]: 0.75 | SPOT peptide array binding signal intensity [2]: 26.5 | SPOT peptide array binding signal intensity [3]: 146 | SPOT peptide array binding signal intensity [4]: 12.2 | SPOT peptide array binding signal intensity [5]: 113 | SPOT peptide array binding signal intensity [6]: 482 | SPOT peptide array binding signal intensity [7]: ≤ 0 | SPOT peptide array binding signal intensity [8]: 9 | SPOT peptide array binding signal intensity [9]: 6 | SPOT peptide array binding signal intensity [10]: 146 | SPOT peptide array binding signal intensity [11]: 28 | SPOT peptide array binding signal intensity [12]: 0.333 | SPOT peptide array binding signal intensity [13]: ≤ 0 | SPOT peptide array binding signal intensity [14]: 11

RKNRAPPQRPRFNRE
SPOT peptide array binding signal intensity [15]: 777 | SPOT peptide array binding signal intensity [16]: 536 | SPOT peptide array binding signal intensity [17]: 379 | SPOT peptide array binding signal intensity [18]: 248 | SPOT peptide array binding signal intensity [19]: 220 | SPOT peptide array binding signal intensity [20]: 7 | SPOT peptide array binding signal intensity [21]: 404 | SPOT peptide array binding signal intensity [22]: 117 | SPOT peptide array binding signal intensity [23]: 469 | SPOT peptide array binding signal intensity [24]: 267 | SPOT peptide array binding signal intensity [25]: 71 | SPOT peptide array binding signal intensity [26]: 2.5 | SPOT peptide array binding signal intensity [27]: 1890 | SPOT peptide array binding signal intensity [28]: 8.33 | SPOT peptide array binding signal intensity [29]: 47.5 | SPOT peptide array binding signal intensity [30]: 320 | SPOT peptide array binding signal intensity [31]: 39.2 | SPOT peptide array binding signal intensity [32]: 976 | SPOT peptide array binding signal intensity [33]: 788 | SPOT peptide array binding signal intensity [34]: 945 | SPOT peptide array binding signal intensity [35]: 39 | SPOT peptide array binding signal intensity [36]: 2100 | SPOT peptide array binding signal intensity [37]: 1120 | SPOT peptide array binding signal intensity [38]: 642 | SPOT peptide array binding signal intensity [39]: 706 | SPOT peptide array binding signal intensity [40]: 0.5 | SPOT peptide array binding signal intensity [41]: 89.8 | SPOT peptide array binding signal intensity [42]: 7 | SPOT peptide array binding signal intensity [43]: 646 | SPOT peptide array binding signal intensity [44]: 9.25

NNFYRPLLRSVLVLL
SPOT peptide array binding signal intensity [15]: ≤ 0 | SPOT peptide array binding signal intensity [16]: ≤ 0 | SPOT peptide array binding signal intensity [17]: 8 | SPOT peptide array binding signal intensity [18]: 13 | SPOT peptide array binding signal intensity [19]: 18 | SPOT peptide array binding signal intensity [20]: ≤ 0 | SPOT peptide array binding signal intensity [21]: 246 | SPOT peptide array binding signal intensity [22]: ≤ 0 | SPOT peptide array binding signal intensity [23]: 722 | SPOT peptide array binding signal intensity [24]: 0.5 | SPOT peptide array binding signal intensity [25]: 10.5 | SPOT peptide array binding signal intensity [26]: ≤ 0 | SPOT peptide array binding signal intensity [27]: 6.5 | SPOT peptide array binding signal intensity [28]: 1 | SPOT peptide array binding signal intensity [29]: 14.5 | SPOT peptide array binding signal intensity [30]: 1 | SPOT peptide array binding signal intensity [31]: 2 | SPOT peptide array binding signal intensity [32]: ≤ 0 | SPOT peptide array binding signal intensity [33]: ≤ 0 | SPOT peptide array binding signal intensity [34]: ≤ 0 | SPOT peptide array binding signal intensity [35]: ≤ 0 | SPOT peptide array binding signal intensity [36]: ≤ 0 | SPOT peptide array binding signal intensity [37]: 1 | SPOT peptide array binding signal intensity [38]: ≤ 0 | SPOT peptide array binding signal intensity [39]: 2730 | SPOT peptide array binding signal intensity [40]: 0.75 | SPOT peptide array binding signal intensity [41]: 21.8 | SPOT peptide array binding signal intensity [42]: ≤ 0 | SPOT peptide array binding signal intensity [43]: ≤ 0 | SPOT peptide array binding signal intensity [44]: ≤ 0 | SPOT peptide array binding signal intensity [45]: 72.5 | SPOT peptide array binding signal intensity [46]: 3 | SPOT peptide array binding signal intensity [47]: 1 | SPOT peptide array binding signal intensity [48]: 80 | SPOT peptide array binding signal intensity [49]: ≤ 0 | SPOT peptide array binding signal intensity [50]: ≤ 0 | SPOT peptide array binding signal intensity [51]: ≤ 0 | SPOT peptide array binding signal intensity [52]: 0.75 | SPOT peptide array binding signal intensity [53]: 4 | SPOT peptide array binding signal intensity [54]: 19 | SPOT peptide array binding signal intensity [55]: 6 | SPOT peptide array binding signal intensity [56]: 57.5 | SPOT peptide array binding signal intensity [57]: 238 | SPOT peptide array binding signal intensity [58]: 1 | SPOT peptide array binding signal intensity [59]: 1040 | SPOT peptide array binding signal intensity [60]: 0.5 | SPOT peptide array binding signal intensity [61]: 1 | SPOT peptide array binding signal intensity [62]: 0.5 | SPOT peptide array binding signal intensity [63]: ≤ 0 | SPOT peptide array binding signal intensity [64]: ≤ 0 | SPOT peptide array binding signal intensity [65]: ≤ 0 | SPOT peptide array binding signal intensity [66]: 13 | SPOT peptide array binding signal intensity [67]: 0.25 | SPOT peptide array binding signal intensity [68]: 2.33 | SPOT peptide array binding signal intensity [69]: 350 | SPOT peptide array binding signal intensity [70]: ≤ 0 | SPOT peptide array binding signal intensity [71]: 0.5 | SPOT peptide array binding signal intensity [72]: ≤ 0 | SPOT peptide array binding signal intensity [73]: ≤ 0 | SPOT peptide array binding signal intensity [74]: 8 | SPOT peptide array binding signal intensity [1]: 0.5 | SPOT peptide array binding signal intensity [2]: 6.5 | SPOT peptide array binding signal intensity [3]: 3 | SPOT peptide array binding signal intensity [4]: 4 | SPOT peptide array binding signal intensity [5]: 366 | SPOT peptide array binding signal intensity [6]: 1050 | SPOT peptide array binding signal intensity [7]: ≤ 0 | SPOT peptide array binding signal intensity [8]: ≤ 0 | SPOT peptide array binding signal intensity [9]: ≤ 0 | SPOT peptide array binding signal intensity [10]: 0.5 | SPOT peptide array binding signal intensity [11]: 5.5 | SPOT peptide array binding signal intensity [12]: 0.667 | SPOT peptide array binding signal intensity [13]: 4 | SPOT peptide array binding signal intensity [14]: ≤ 0
